# Test results as given in PubChem BioAssay (NCATS).
# Results filed as inconclusive are left out. Activity calls are given as the source filed them. Calls follow the shape of the dose curve; as a rule, active = well fitted cell-killing curve with a large enough effect; inconclusive = small, poorly fitted or top-dose-only effect; inactive = flat fitted curve, though single readings scatter. Numbered stars: 1 amine (or outer) side, 2 acyl side, 3 side chain; on linkers, the order of the positions; unused ones are H or OH. Bridge positions count the residues as written; N and C are the ends. Square brackets hold non-standard residues; d marks the D form. Peptide text beside a SMILES is read from it. I, II: the chains in the order shown. Actinocin(9to1) = Cc1c2oc3c(C)ccc(C(=O)[*:1])c3nc-2c(C(=O)[*:2])c(N)c1=O; NMeV = CN[C@H](C(=O)O)C(C)C; Sar = CNCC(=O)O
# Experiment: qHTS assay to identify small molecule inhibitors of chordoma cells - UCH-2 (AID 1259356)
# Settings: UCH-2 chordoma viability, CellTiter-Glo ATP luminescence, 48 h; series mostly up to 46.1 µM; activity change, negative = inhibition: at the top concentration
# From the text: NIH Chemical Genomics Center [NCGC]
# Chordoma is a rare and slow growing tumor that can occur anywhere along the spine, from the base of the skull to the tailbone. Current treatment options for chordoma is surgery and radiation therapy for those who are not candidates for surgery. But chordomas tend to return in the same location or surrounding areas of the original tumor after surgery and/or radiation. Chemotherapy can slow down the progression of the tumor. As chordoma is slow growing, the general cytotoxic agents that kill fast growing cells are ineffective, and some patients have been reported to respond to molecularly targeted drugs.
# NCATS Pharmaceutical Collection (NPC) containing approximately 3000 clinically approved and investigational drugs were used to screen at 15 concentrations in a chordoma cell lines, UCH-2, to identify small molecule compounds that can inhibit chordoma cell growth.
# NCGC Assay Protocol Summary:
# Human chordoma cell line UCH-2 was dispensed at 800 per well in 4uL of culture medium into white solid bottom 1536-well plates (Corning Life Sciences, Corning, NY) using a Multidrop Combi (Thermo Scientific, Waltham, MA) dispenser. The assay plates were incubated at 37 C and 5% CO2 for an overnight, and then 23nL of compounds dissolved in DMSO and positive control were transferred using a Pintool station (Wako, San Diego, CA). Compound treatment was followed by the addition of 1uL of the combination compounds (1uM Auranofin, 500nM each of Camptothecin, Doxorubicin, Rubitecan, and Topotecan) and assay medium to each well of the assay plates using Flying Reagent Dispenser (FRD, Aurora Discovery, San Diego, CA). The assay plates were incubated at 37 C and 5% CO2 for 48hr. Then 5uL of CellTiter-Glo reagent (Promega Corporation, Madison, WI) was added to each well of the assay plates using FRD. After 30min incubation at room temperature, the luminescence signal was quantified using a ViewLux plate reader (PerkinElmer, Shelton, CT).
# % is scaled to controls: 0 for no effect and ±100 for the full control effect.
row,Structure (SMILES),"activity change, negative = inhibition"
1,O=C1OC2(c3ccc(O)cc3Oc3cc(O)ccc32)c2ccccc21,11.6% (inactive)
2,CCCn1c(=O)[nH]c(=O)c2[nH]cnc21,-1.53% (inactive)
3,C[C@]12C=CC(=O)C=C1CC[C@@H]1[C@@H]2[C@@H](O)C[C@@]2(C)[C@H]1CC[C@]2(O)C(=O)CO,2.88% (inactive)
4,CC(=O)OCC(=O)[C@@]1(OC(C)=O)[C@@H](C)C[C@H]2[C@@H]3C[C@H](F)C4=CC(=O)C=C[C@]4(C)[C@@]3(F)[C@@H](O)C[C@@]21C,5.91% (inactive)
5,CCOC(=O)[C@H](CCc1ccccc1)N[C@@H](C)C(=O)N1Cc2ccccc2C[C@H]1C(=O)O,12.2% (inactive)
6,CC(=O)Oc1ccc(C(=C2CCCCC2)c2ccc(OC(C)=O)cc2)cc1,-2.17% (inactive)
7,CC(C)NC[C@@H](O)COc1cccc2ccccc12,0% (inactive)
8,O=C1OC(c2ccc(O)cc2)(c2ccc(O)cc2)c2ccccc21,10.1% (inactive)
9,CC(C)(C)CC(C)(C)c1ccc(O)c(Cc2ccc(Cl)cc2Cl)c1,20.2% (inactive)
10,O=C1c2ccccc2C(=O)C1c1ccccc1,6.23% [at 20.6 µM] (inactive)
11,COc1ccc(C2C(=O)c3ccccc3C2=O)cc1,6.58% (inactive)
12,CCCOC(C(=O)OC1CCN(C)CC1)(c1ccccc1)c1ccccc1,-0.669% (inactive)
13,COc1cc(-c2ccc(=O)[nH]n2)ccc1OC(F)F,-0.0943% (inactive)
14,CC(Cc1ccccc1)(NC(=O)CN)c1ccccc1 (stereo not given),4.53% (inactive)
15,Oc1ccc(Cl)cc1Sc1cc(Cl)ccc1O,1.61% (inactive)
16,N[C@@H](CCC(=O)N[C@@H](CS)C(=O)NCC(=O)O)C(=O)O,-1.41% (inactive)
17,CCCCCCCCCCCCCCCCOP(=O)([O-])OCC[N+](C)(C)C,-2.89% (inactive)
18,COc1cccc2c1C(=O)c1c(O)c3c(c(O)c1C2=O)C[C@@](O)(C(=O)CO)C[C@@H]3O[C@H]1C[C@H](N)[C@H](O)[C@H](C)O1,0% (inactive)
19,C=C1C(=C/C=C2\CCC[C@]3(C)[C@@H]([C@H](C)/C=C/[C@@H](O)C4CC4)CC[C@@H]23)C[C@@H](O)C[C@@H]1O,3.82% (inactive)
20,CCCC(=O)Nc1ccc(OCC(O)CNC(C)C)c(C(C)=O)c1 (stereo not given),7.07% [at 20.6 µM] (inactive)

row,Structure (SMILES),"activity change, negative = inhibition"
1,Oc1c(Cl)cc(Cl)cc1Sc1cc(Cl)cc(Cl)c1O,4.43% (inactive)
2,C[C@H]1[C@H](NC(=O)/C(=N/OC(C)(C)C(=O)O)c2csc(N)n2)C(=O)N1S(=O)(=O)O (stereo in doubt),0.589% [at 20.6 µM] (inactive)
3,O=C1CCC(c2ccc(-n3ccnc3)cc2)=NN1,5.35% (inactive)
4,CCCCc1nc(Cl)c(CO)n1Cc1ccc(-c2ccccc2-c2nn[nH]n2)cc1,-19.1% (inactive)
5,Cc1cc(=O)n(-c2ccccc2)n1C,-2.08% (inactive)
6,CNCCC=C1c2ccccc2CCc2ccccc21,-22.3% (inactive)
7,CCN(CCCCOC(=O)c1ccc(OC)c(OC)c1)C(C)Cc1ccc(OC)cc1 (stereo not given),0.0513% [at 20.6 µM] (inactive)
8,CCCSS/C(CCO)=C(\C)N(C=O)Cc1cnc(C)nc1N,-26.2% (inactive)
9,CCN1CCN(c2cc3c(cc2F)c(=O)c(C(=O)O)cn3C2CC2)CC1,-3.3% (inactive)
10,CN(C)CCCOc1nn(Cc2ccccc2)c2ccccc12,-16.6% [at 20.6 µM] (inactive)
11,CC(=O)CC(c1ccc([N+](=O)[O-])cc1)c1c(O)c2ccccc2oc1=O (stereo not given),0.778% [at 20.6 µM] (inactive)
12,NC(CO)(CO)CO,-2.12% (inactive)
13,CCCN1CCCC[C@H]1C(=O)Nc1c(C)cccc1C,-4.5% (inactive)
14,O=C(N/N=C/c1ccccc1O)c1ccncc1,-17.6% (inactive)
15,Cc1c(N(C)CS(=O)(=O)O)c(=O)n(-c2ccccc2)n1C,14.4% [at 20.6 µM] (inactive)
16,Nc1ccc(/C=C/c2ccc(N)cc2S(=O)(=O)O)c(S(=O)(=O)O)c1,2.37% (inactive)
17,"Cc1c2oc3c(C)ccc(C(=O)N[C@@H]4C(=O)N[C@H](C(C)C)C(=O)N5CCC[C@H]5C(=O)N(C)CC(=O)N(C)[C@@H](C(C)C)C(=O)O[C@@H]4C)c3nc-2c(C(=O)N[C@@H]2C(=O)N[C@H](C(C)C)C(=O)N3CCC[C@H]3C(=O)N(C)CC(=O)N(C)[C@@H](C(C)C)C(=O)O[C@@H]2C)c(N)c1=O (I: T[dV]P[Sar][NMeV] / II: T[dV]P[Sar][NMeV]; ester I:1-I:C, II:1-II:C; linker I:N-II:N via Actinocin(9to1))",-21.7% (inactive)
18,CN(C)/N=N/c1nc[nH]c1C(N)=O,3.17% (inactive)
19,CNCC[C@@H](Oc1ccccc1C)c1ccccc1,-25.8% (inactive)
20,CC(=O)OCC(=O)NCCCOc1cccc(CN2CCCCC2)c1,-13.5% (inactive)
